Inhibition data for 39 molecules are collected here from ChEMBL document CHEMBL4513146, “CO-ADD screening of Karazin Kharkiv National University (Ukraine) compounds”.

Broadly, the Inhibition is the change of the read-out against control, counted positive when it falls.

Results with a measured potency or affinity are listed apart.

In the first test the test system is Staphylococcus aureus. Conditions: Concentration 32 ug.mL-1;; ASSAY_TEST Inhibition of Bacterial Growth; detection method Absorption (OD600); MEDIA CAMHB; plate type 384well; NBS; CORNING #3640; time 18 hr.
For `COc1cccc(Sc2nc3ccccc3n3c(=O)n(CC(=O)Nc4ccc(Cl)cc4)nc23)c1`, the Inhibition was determined as 1.75%.
For `Cc1cc2nn(CC(=O)NC3CCCCC3)c(=O)n2c(Nc2ccc(F)c(C)c2)n1`, the Inhibition is recorded as 11.08%.
The same measure, in the same setting: with `O=C(Cn1nc2c3c4c(sc3ncn2c1=O)CCCC4)NCc1ccccc1Cl` the figure was -19.92%.
As to `CCCCOc1ccc(-c2cc3c4nnc(SCC(=O)Nc5cccc(C(C)=O)c5)n4ccn3n2)cc1`, the Inhibition was 1.68%.
Regarding `Cc1ccc(-c2ccc3nn(Cc4cccc(F)c4)c(=O)n3n2)cc1C`, the Inhibition amounted to 7.67%.
Same read-out and setting: the value for `COC(=O)c1ccc(NC(=O)Cn2nc3ccc(SCc4ccc(Cl)cc4)nn3c2=O)cc1` was 18.39%; that for `Cc1ccc(Oc2nccn3c(=O)n(CC(=O)Nc4ccc(C)cc4Br)nc23)cc1` was 4.05%.
On the same count and under the same terms, the value for `Cc1nnc2c(=O)n(CC(=O)Nc3ccc(F)cc3)c3ccccc3n12` was 15.51%; that for `Cc1nnc2ccc(S(=O)(=O)N(Cc3ccccc3Cl)c3ccc(F)cc3)cn12` was -4.74%.
`Cc1cccc(NC(=O)Cn2nc3nc(N4CCCCCC4)ccn3c2=O)c1C`: the Inhibition came out at 7.24%.
The same measure, in the same setting: the value for `COc1ccc(-n2ccn3c(-c4cccc([N+](=O)[O-])c4)nnc3c2=O)cc1` was 3.65%; that for `Cc1cccc(C)c1NC(=O)CSc1nnc2c3cc(-c4ccccc4)nn3ccn12` was -21.6%; that for `O=c1c2sccc2n2c(=O)n(Cc3ccc(F)cc3)nc2n1Cc1cccs1` was 13.21%.
Still for that read-out and setting: the value for `COc1ccc(NC(=O)Cn2nc3nc(N4CCOCC4)ccn3c2=O)cc1F` was -2.35%.
For the molecule `Cc1ccc(-c2cc3c4nn(CC(=O)NCc5ccccc5)c(=O)n4ccn3n2)cc1C`, the Inhibition is -8%.
On the same count and under the same terms, the value for `O=C(Cn1nc2c(SCc3ccccc3)nccn2c1=O)NC1CCCC1` was -2.71%.
The same measure, in the same setting: with `Cc1ccc(-c2ccc3nn(Cc4ccc(F)cc4Cl)c(=O)n3n2)cc1C` the figure was 8.63%; with `Cc1ccc(Oc2nccn3c(=O)n(CC(=O)N4CCN(c5ccc(F)cc5)CC4)nc23)cc1`, 10.18%; with `Cc1ccc(-c2cc3c4nnc(CCC(=O)N5CCN(c6ccccn6)CC5)n4ccn3n2)cc1C`, -0.56%.
The same measure, in the same setting: with `Cc1ccc(NC(=O)Cn2nc3c4cc(-c5ccc(C)c(C)c5)nn4ccn3c2=O)c(C)c1` the figure was -8.87%; with `Cc1nnc2c(SCC(=O)Nc3cccc(Br)c3)nc3ccccc3n12`, -13.66%.
As for `O=S(=O)(c1ccc2nncn2c1)N(Cc1cc(F)cc(F)c1)c1ccc2c(c1)OCO2`, the Inhibition was 8.77%.
Same read-out and setting: with `Cc1c(Cl)cccc1NC(=O)Cn1nc2c(N3CCOCC3)nc3ccccc3n2c1=O` the figure was 6.58%; with `COc1ccccc1N1CCN(C(=O)Cn2nc3ccc(-c4ccc(C)c(C)c4)nn3c2=O)CC1`, 13.88%.
On the same count and under the same terms, the value for `Cc1ccc(NC(=O)Cn2nc3c(SCc4ccc(Cl)cc4)nccn3c2=O)cc1F` was 5.52%.
Regarding `COC(=O)c1ccc(NC(=O)Cn2nc3c(Oc4cccc(OC)c4)nccn3c2=O)cc1`, the Inhibition came out at 10.83%.
Still for that read-out and setting: the value for `CCc1nnc2ccc(S(=O)(=O)N(Cc3ccc(OC)c(F)c3)c3ccccc3)cn12` was -14.1%; that for `CCc1ccccc1NC(=O)Cn1c(=O)c2nnc(C(C)C)n2c2ccccc21` was 5.45%; that for `CCc1nnc2c(S(=O)(=O)N(Cc3cccc(OC)c3)c3cccc(C)c3)cccn12` was 10.64%.
Still for that read-out and setting: with `Cc1cc(C)cc(N(Cc2cc(C)ccc2C)S(=O)(=O)c2cccn3c(C)nnc23)c1` the figure was 6.88%.
Consider `Cc1cc(C)c(NC(=O)Cn2nc3c(N4CCN(c5ccccc5)CC4)nccn3c2=O)c(C)c1`, for which the Inhibition came out at 13.62%.
Same read-out and setting: the value for `COc1cccc(Oc2nccn3c(=O)n(CC(=O)Nc4ccc(C)cc4Cl)nc23)c1` was 10.57%; that for `COc1cccc(-n2ccn3c(SCc4ccc(Cl)cc4)nnc3c2=O)c1` was -2.27%; that for `COc1ccc(-c2cc3c4nnc(CCC(=O)N5CCN(c6ccccc6F)CC5)n4ccn3n2)cc1` was 13.19%.
Still for that read-out and setting: the value for `Cc1ccc(NC(=O)CSc2nc3ccccc3n3c(C)nnc23)c(Br)c1` was 15.19%; that for `COc1ccc(OC)c(NC(=O)Cn2nc3ccc(SCc4ccc(Cl)cc4)nn3c2=O)c1` was -2.6%; that for `Cc1ccc(NC(=O)Cn2nc3c(N4CCOCC4)nccn3c2=O)cc1Cl` was 10.97%.
Still for that read-out and setting: the value for `CCOc1ccc(-n2ccn3c(SCc4cccc(C(F)(F)F)c4)nnc3c2=O)cc1` was 18.58%.
Turning to `CC(C)Cn1c(=O)c2sccc2n2c(=O)n(Cc3ccccc3Cl)nc12`, the Inhibition amounted to 2.13%.

The next test has as its system Escherichia coli. Conditions: Concentration 32 ug.mL-1;; ASSAY_TEST Inhibition of Bacterial Growth; detection method Absorption (OD600); MEDIA CAMHB; plate type 384well; NBS; CORNING #3640; time 18 hr.
In the case of `COc1cccc(Sc2nc3ccccc3n3c(=O)n(CC(=O)Nc4ccc(Cl)cc4)nc23)c1`, the Inhibition is -3.52%.
Still for that read-out and setting: the value for `Cc1cc2nn(CC(=O)NC3CCCCC3)c(=O)n2c(Nc2ccc(F)c(C)c2)n1` was 0.19%; that for `O=C(Cn1nc2c3c4c(sc3ncn2c1=O)CCCC4)NCc1ccccc1Cl` was 0.09%.
Still for that read-out and setting: the value for `CCCCOc1ccc(-c2cc3c4nnc(SCC(=O)Nc5cccc(C(C)=O)c5)n4ccn3n2)cc1` was 1.11%; that for `Cc1ccc(-c2ccc3nn(Cc4cccc(F)c4)c(=O)n3n2)cc1C` was 1.83%.
Still for that read-out and setting: with `COC(=O)c1ccc(NC(=O)Cn2nc3ccc(SCc4ccc(Cl)cc4)nn3c2=O)cc1` the figure was 1.59%; with `Cc1ccc(Oc2nccn3c(=O)n(CC(=O)Nc4ccc(C)cc4Br)nc23)cc1`, -2.42%.
On to `Cc1nnc2c(=O)n(CC(=O)Nc3ccc(F)cc3)c3ccccc3n12`, for which the Inhibition is 1.65%.
On the same count and under the same terms, with `Cc1nnc2ccc(S(=O)(=O)N(Cc3ccccc3Cl)c3ccc(F)cc3)cn12` the figure was -4.95%; with `Cc1cccc(NC(=O)Cn2nc3nc(N4CCCCCC4)ccn3c2=O)c1C`, -2.03%; with `COc1ccc(-n2ccn3c(-c4cccc([N+](=O)[O-])c4)nnc3c2=O)cc1`, -6.72%.
Still for that read-out and setting: the value for `Cc1cccc(C)c1NC(=O)CSc1nnc2c3cc(-c4ccccc4)nn3ccn12` was -21.37%.
On the same count and under the same terms, with `O=c1c2sccc2n2c(=O)n(Cc3ccc(F)cc3)nc2n1Cc1cccs1` the figure was -2.41%.
On to `COc1ccc(NC(=O)Cn2nc3nc(N4CCOCC4)ccn3c2=O)cc1F`, for which the Inhibition is recorded as -9.58%.
The same measure, in the same setting: the value for `Cc1ccc(-c2cc3c4nn(CC(=O)NCc5ccccc5)c(=O)n4ccn3n2)cc1C` was -9.14%; that for `O=C(Cn1nc2c(SCc3ccccc3)nccn2c1=O)NC1CCCC1` was 0.2%; that for `Cc1ccc(-c2ccc3nn(Cc4ccc(F)cc4Cl)c(=O)n3n2)cc1C` was -0.58%.
The same measure, in the same setting: the value for `Cc1ccc(Oc2nccn3c(=O)n(CC(=O)N4CCN(c5ccc(F)cc5)CC4)nc23)cc1` was 1.45%; that for `Cc1ccc(-c2cc3c4nnc(CCC(=O)N5CCN(c6ccccn6)CC5)n4ccn3n2)cc1C` was -4.11%.
Still for that read-out and setting: with `Cc1ccc(NC(=O)Cn2nc3c4cc(-c5ccc(C)c(C)c5)nn4ccn3c2=O)c(C)c1` the figure was -22.36%.
For `Cc1nnc2c(SCC(=O)Nc3cccc(Br)c3)nc3ccccc3n12`, the Inhibition was -1.77%.
With `O=S(=O)(c1ccc2nncn2c1)N(Cc1cc(F)cc(F)c1)c1ccc2c(c1)OCO2`, the Inhibition is on record as -5.98%.
On the same count and under the same terms, with `Cc1c(Cl)cccc1NC(=O)Cn1nc2c(N3CCOCC3)nc3ccccc3n2c1=O` the figure was -0.44%.
The same measure, in the same setting: with `COc1ccccc1N1CCN(C(=O)Cn2nc3ccc(-c4ccc(C)c(C)c4)nn3c2=O)CC1` the figure was -0.61%.
On the same count and under the same terms, with `Cc1ccc(NC(=O)Cn2nc3c(SCc4ccc(Cl)cc4)nccn3c2=O)cc1F` the figure was 0.08%; with `COC(=O)c1ccc(NC(=O)Cn2nc3c(Oc4cccc(OC)c4)nccn3c2=O)cc1`, -2.01%.
`CCc1nnc2ccc(S(=O)(=O)N(Cc3ccc(OC)c(F)c3)c3ccccc3)cn12`: the Inhibition is given as -2.03%.
Still for that read-out and setting: the value for `CCc1ccccc1NC(=O)Cn1c(=O)c2nnc(C(C)C)n2c2ccccc21` was 0.46%; that for `CCc1nnc2c(S(=O)(=O)N(Cc3cccc(OC)c3)c3cccc(C)c3)cccn12` was -1.22%.
Same read-out and setting: with `Cc1cc(C)cc(N(Cc2cc(C)ccc2C)S(=O)(=O)c2cccn3c(C)nnc23)c1` the figure was -2.32%; with `Cc1cc(C)c(NC(=O)Cn2nc3c(N4CCN(c5ccccc5)CC4)nccn3c2=O)c(C)c1`, -0.55%; with `COc1cccc(Oc2nccn3c(=O)n(CC(=O)Nc4ccc(C)cc4Cl)nc23)c1`, -3.8%.
On the same count and under the same terms, the value for `COc1cccc(-n2ccn3c(SCc4ccc(Cl)cc4)nnc3c2=O)c1` was 1.4%; that for `COc1ccc(-c2cc3c4nnc(CCC(=O)N5CCN(c6ccccc6F)CC5)n4ccn3n2)cc1` was 1.66%; that for `Cc1ccc(NC(=O)CSc2nc3ccccc3n3c(C)nnc23)c(Br)c1` was -2.51%.
Turning to `COc1ccc(OC)c(NC(=O)Cn2nc3ccc(SCc4ccc(Cl)cc4)nn3c2=O)c1`, the Inhibition is on record as -8.88%.
With `Cc1ccc(NC(=O)Cn2nc3c(N4CCOCC4)nccn3c2=O)cc1Cl`, the Inhibition is 1.83%.
The same measure, in the same setting: with `CCOc1ccc(-n2ccn3c(SCc4cccc(C(F)(F)F)c4)nnc3c2=O)cc1` the figure was 1.02%.
Still for that read-out and setting: the value for `CC(C)Cn1c(=O)c2sccc2n2c(=O)n(Cc3ccccc3Cl)nc12` was -6.09%.
